Results: the supplement of paper PMC3545927
This is one part of the list. How many sequences the whole screen found active is unknown.

Target: furin, P09958
Experiment: furin cleavage Z-score vs untreated control; higher = more cleavage, active = 3.5 or more, inactive = 1 or less, 8 variable residues between constant flanks
Procedure, shortened: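 Magnetic beads held 8-mer peptides by the N-terminus, each fused to a cDNA oligonucleotide, and purified furin was added for 7.5, 15 or 30 min. Released DNA was sequenced after PCR adapter tagging. The cleavage Z-score is the log count relative to furin-free reactions, lowess-adjusted and divided by median absolute deviation.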
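Also: purified furin at 1:10 enzyme:substrate in 50 mM HEPES pH 7.5.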

Chain of furin, P09958 (P09958 whole entry): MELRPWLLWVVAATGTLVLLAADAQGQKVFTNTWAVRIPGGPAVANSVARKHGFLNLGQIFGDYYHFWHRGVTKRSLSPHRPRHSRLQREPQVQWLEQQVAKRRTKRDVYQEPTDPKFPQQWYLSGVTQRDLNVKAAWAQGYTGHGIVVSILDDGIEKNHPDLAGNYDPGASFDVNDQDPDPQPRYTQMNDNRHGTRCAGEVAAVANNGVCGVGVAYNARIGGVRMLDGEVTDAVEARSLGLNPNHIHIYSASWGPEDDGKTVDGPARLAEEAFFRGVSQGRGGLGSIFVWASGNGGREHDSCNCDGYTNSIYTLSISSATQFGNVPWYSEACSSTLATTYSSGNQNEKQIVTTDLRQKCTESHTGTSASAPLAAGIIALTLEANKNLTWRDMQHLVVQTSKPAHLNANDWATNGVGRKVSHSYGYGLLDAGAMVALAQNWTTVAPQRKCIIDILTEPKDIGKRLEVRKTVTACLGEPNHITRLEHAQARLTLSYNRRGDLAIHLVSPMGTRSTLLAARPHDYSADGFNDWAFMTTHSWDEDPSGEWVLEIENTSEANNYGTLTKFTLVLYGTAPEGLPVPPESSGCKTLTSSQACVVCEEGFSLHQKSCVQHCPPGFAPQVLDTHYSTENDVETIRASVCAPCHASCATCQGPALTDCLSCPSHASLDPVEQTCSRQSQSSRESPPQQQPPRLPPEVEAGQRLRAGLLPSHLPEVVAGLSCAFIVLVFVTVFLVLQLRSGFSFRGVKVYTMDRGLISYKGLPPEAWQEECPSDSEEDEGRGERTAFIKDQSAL

| Sequence | furin cleavage Z-score (7.5 min) | furin cleavage Z-score (15 min) | furin cleavage Z-score (30 min) |
| --- | --- | --- | --- |
| CASCSSNVSVAGNASASA [HC1553] | 1.25 | -0.606 (inactive) | 0.334 (inactive) |
| CAVVCCSDSYAGNASASA [HC2051] | -1.19 (inactive) | 0.168 (inactive) | -0.153 (inactive) |
| CAQDARRARSAGNASASA [FS-845] | 6 (active) | 7.49 (active) | 7.26 (active) |
| CAYGRRRRRSAGNASASA [FS-519] | 9.52 (active) | 10.7 (active) | 8.36 (active) |
| CAGSCRRARSAGNASASA [FS-1333] | 8.24 (active) | 6.66 (active) | 7.27 (active) |
| CAGRRLARGSAGNASASA [HC1254] | 3.43 | 4.7 (active) | 6.13 (active) |
| CAPYILKRGSAGNASASA [NG2] | 1.17 | 0.28 (inactive) | 0.586 (inactive) |
| CAYGLRDARSAGNASASA [FS-900] | -0.0484 (inactive) | -0.398 (inactive) | -0.0248 (inactive) |
| CAEVPCHRGSAGNASASA [HC2396] | 0.0196 (inactive) | 1.61 | 1.87 |
| CAVAYQATVCAGNASASA [HC954] | -0.525 (inactive) | -0.292 (inactive) | -0.577 (inactive) |
| CAMFDSSVLCAGNASASA [HC916] | -1.5 (inactive) | -1.04 (inactive) | 0.432 (inactive) |
| CADGRRFRQAAGNASASA [FS-1668] | -1.15 (inactive) | -1.53 (inactive) | -0.448 (inactive) |
| CAICTTPCSGAGNASASA [HC1944] | -1.41 (inactive) | -0.982 (inactive) | 0.0737 (inactive) |
| CASTPCSVHLAGNASASA [HC2530] | -0.933 (inactive) | 0.438 (inactive) | 1.38 |
| CALHVWIPPLAGNASASA [HC589] | 1.25 | 1.42 | 0.509 (inactive) |
| CASRRRRARSAGNASASA [FS-872] | 8.77 (active) | 9.73 (active) | 7.27 (active) |

| Sequence | furin cleavage Z-score (7.5 min) | furin cleavage Z-score (15 min) | furin cleavage Z-score (30 min) |
| --- | --- | --- | --- |
| CAPPRRLRRSAGNASASA [FS-841] | 5.16 (active) | 4.08 (active) | 3.48 |
| CARSGRSRSRAGNASASA [FS-1926] | -0.645 (inactive) | -0.505 (inactive) | -1.41 (inactive) |
| CAIPKRLRRSAGNASASA [FS-35] | 1.85 | 0.768 (inactive) | 1.2 |
| CAGRRRRHRSAGNASASA [FS-532] | 9.48 (active) | 10.3 (active) | 6.94 (active) |
| CARSGRRRRSAGNASASA [FS-88] | 5.85 (active) | 5.32 (active) | 4.99 (active) |
| CARSGAPTYSAGNASASA [HC421] | 0.424 (inactive) | -0.13 (inactive) | -0.882 (inactive) |
| CAAWRHRARSAGNASASA [HC1620] | 0.0962 (inactive) | 1.9 | 1.59 |
| CAILNAASLAAGNASASA [HC537] | -1.87 (inactive) | -0.982 (inactive) | 0.861 (inactive) |
| CATTPCYGSWAGNASASA [HC77] | 0.0798 (inactive) | 1.4 | -0.0858 (inactive) |
| CALAHGVRVLAGNASASA [HC236] | 0.101 (inactive) | 1.37 | 0.879 (inactive) |
| CAPPRRRARSAGNASASA [FS-72] | 11.2 (active) | 10.8 (active) | 7.57 (active) |
| CAPPWRLRRSAGNASASA [FS-1383] | 9.19 (active) | 9.31 (active) | 7.39 (active) |
| CAPTDPRRRSAGNASASA [HC215] | 0.57 (inactive) | 3.28 | 0.563 (inactive) |
| CARSTRDRRSAGNASASA [FS-1273] | 11.6 (active) | 13.1 (active) | 9.03 (active) |
| CAPPRRRRRSAGNASASA [FS-948] | 8.33 (active) | 8.78 (active) | 7.37 (active) |
